Compounds without any hit were thinned out: in the full panel of roughly 83,000, 20% have a hit.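 Note: values are percent growth. 100 is the growth of untreated cells, values between 100 and 0 indicate rising inhibition; between -100 and 0 indicates cell death.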 Activity calls are given as the source filed them.

This assay concerns TK-10 renal. The experiment in a line: NCI-60 one-dose screen, 48 h (100 = growth as untreated, 0 = no growth, -100 = all killed). As to conditions: 10 µM. As to the method: Growth inhibition of the TK-10 human tumor cell line is measured as a screen for anti-cancer activity. Cells are grown in 96 well plates and exposed to the test compound for 48 hours. Compounds are tested at a single concentration, which is 10^-5 M for most compounds. The reported endpoint is percent growth (GI% or GIPRCNT), where numbers from 0 - 100% represent growth inhibition, and numbers from -100% - 0 represent cell death. For example, a value of 40 represents 60% growth inhibition. A value of 0 means no net growth occurred over the course of the experiment. A value of -40 indicates 40% of cells at the beginning of the experiment died by the end of the experiment. A value of -100 means all cells are dead at the end of the experiment.
NCI-60 Human Tumor Cell Lines Screen was performed using the standard one-dose NCI protocol, which is described in more detail at https://dtp.cancer.gov/discovery_development/nci-60/default.htm.
Compounds with GIPRCNT values below 10 were considered active. Activity score was based on GIPRCNT using the following formula: […]
Score is 0 for GIPRCNT values of 100 or above, 50 for GIPRCNT values of 0, and 100 for GIPRCNT values of -100.
As to `COc1ccc(-c2[nH]ncc2-c2cc(OC)c(OC)c(OC)c2)cc1`, the growth was 44.7% (inactive). The figure for `COc1cc2nc(Sc3sc(N)nc3C)n(-c3ccc(Oc4ccccc4)cc3)c(=O)c2cc1OC` is 98.1% (inactive); for `Oc1ccccc1-c1nnc(Cn2c(Cc3cccc4ccccc34)nc3ccccc32)o1` it is 99.2% (inactive); for `CC(C)C[C@H](NC(=O)CCn1ccc2ccccc2c1=O)B(O)O` it is 12.8% (inactive). Under `CCCCCCCCCCN=C(c1ccc(N(C)C)cc1)c1ccc(N(C)C)cc1` stands 55.7% (inactive). Under `Cc1ccc(C)c(S(=O)(=O)NC2c3ccccc3Oc3ccccc32)c1` stands 90.7% (inactive); under `NC1CCC(Nc2nc(NCc3ccc(-c4cccs4)nc3)c3ncn(C4CCCC4)c3n2)CC1` (stereo not given), 5.89% (active); under `COc1ccc(/C=C2\CCC3C(CCCC34OCCO4)C2=O)cc1` (stereo not given), 95.3% (inactive). For `Cc1cc(C(C)(C)CC(C)(C)C)ccc1OCCOCC[N+](C)(C)Cc1ccccc1`, the growth was -11.6% (active).

For `CCOC(=O)/C(C#N)=C(/C)C1CC1`, the growth was 116% (inactive). Turning to `O=S(=O)(NCl)c1ccccc1`, the growth was 96.2% (inactive). Under `CCN1CCN(c2ccc(Nc3ncnc4c3nnn4CCc3cc(OC)cc(OC)c3)cc2)CC1` stands 114% (inactive); under `O=C(NCc1cn(Cc2cccc(Oc3ccccc3)c2)nn1)c1cccnc1Nc1ccccc1`, 85.2% (inactive). On to `CC(C)c1ncc(CO)n1Cc1c(Cl)cccc1Cl`, for which the growth was 95% (inactive).

As to `C[C@]12CC[C@H]3[C@@H](CCC4=CC(=O)CC[C@@]43C)[C@@H]1CC[C@@H]2c1csc(N)n1`, the growth is 87.3% (inactive).

As to `CCOC(=O)c1cc2c(n1Cc1cccc(OC)c1)-c1oncc1CC2`, the growth is 53.2% (inactive).

`CCCCCc1cc[n+](CC(=O)c2ccc(Cl)cc2)cc1`: the growth is 98.4% (inactive). The figure for `O=NN(CC(=O)N/N=C/C=C\c1ccccc1)CC(=O)N/N=C/C=C/c1ccccc1` is 131% (inactive); for `O=C(Nc1cccc(Cl)c1)OCC(COC(=O)Nc1cccc(Cl)c1)(COC(=O)Nc1cccc(Cl)c1)[N+](=O)[O-]` it is 53.7% (inactive). The figure for `CC(C)(C)c1ccc(OCCCCCCN2CCNCC2)cc1` is 90.8% (inactive). The figure for `COC(=O)[C@]12CC[C@@H](C)[C@H](C)[C@@H]1C1=CC[C@@H]3[C@@]4(C)CC(=O)[C@H](O)[C@@](C)(CO)[C@@H]4C(=O)C[C@@]3(C)[C@]1(C)CC2` is 22.1% (inactive); for `CCOC(=O)c1c(C)n(-c2ccc(Cl)cc2)c2ccc(OC(=O)/C=C/c3ccccc3)cc12` it is 96% (inactive).

For `CC(=O)N(O)c1ccc(/C=C/c2ccccc2)cc1`, the growth was 4.86% (active). Consider `COc1ccc2oc(=O)cc(C(c3ccc[nH]3)c3ccc[nH]3)c2c1`, for which the growth is 26.4% (inactive). On to `NS(=O)(=O)c1ccc(N2N=C(c3ccc(-c4ccccc4)cc3)CC2c2ccc(Cl)cc2)cc1` (stereo not given), for which the growth is 112% (inactive). The figure for `O=C1/C(=C/c2cccs2)CCC/C1=C\c1cccs1` is 78.2% (inactive).

For the molecule `CCOC(=O)c1sc(Nc2ncccn2)nc1-c1ccccn1`, the growth is 102% (inactive). Take `COCCOC(=O)NC(=O)Nc1ccc(C(=O)c2ccc(Cl)cc2)cc1`: the growth is 53.2% (inactive). The figure for `NC1CCC(Nc2nc(NCc3ccc(-c4ccco4)nc3)c3ncn(C4CCCC4)c3n2)CC1` (stereo not given) is 3.91% (active); for `O=NN(CCCl)C(=O)Nc1ccc(NC(=O)N(CCCl)N=O)cc1` it is 114% (inactive). The figure for `CC(CNC(Cc1ccccc1)c1ccccc1)NC(Cc1ccccc1)c1ccccc1` (stereo not given) is 60.6% (inactive). The figure for `CCCc1c(C)nc2scc(-c3ccc(Cl)cc3)n2c1=O` is 102% (inactive); for `COc1ccc(NC(=O)CCn2cnc3c(cc(-c4ccccc4)n3-c3ccccc3)c2=O)cc1` it is 105% (inactive). As to `O=C(Nc1ccc(OCc2nnc(-c3ccccc3)o2)c(F)c1)Nc1ccc(Cl)c(Cl)c1`, the growth was 66.2% (inactive). Consider `COc1nc2c(c(=O)[nH]1)C(c1ccc(Oc3ccnc4cc(Cl)ccc34)c(OC)c1)C=C(c1cc(OC)c(OC)c(OC)c1)N2` (stereo not given), for which the growth was 103% (inactive). Under `CCCCOCC(=O)NC(NP(=O)(N(C)C)N(C)C)C(Cl)(Cl)Cl` (stereo not given) stands 134% (inactive).

For `CC1(C)CNC(=O)N1`, the growth was 97.7% (inactive).

Consider `O=C(CCl)N1c2ccccc2Sc2ccc3ccccc3c21`, for which the growth is -57.7% (active).

On to `CCOC(=O)Nc1ccc2c(c1)C(=O)N(CCOC)c1ccccc1O2`, for which the growth is 58.7% (inactive). The figure for `COc1ccc2nc(/C=C/c3ccc(N(C)C)cc3)sc2c1` is 103% (inactive).

Values taken from PubChem BioAssay (NCI).
